# According to PubChem BioAssay (NCI):
# This is part of a sample that, as a whole, favours compounds with a hit. Of some 79,000 tested, about 15% had one in any assay. A number with no mark means an inactive call. Calls of active or inactive are those of the source. Cut-off read from the data, not from the text of the source: active = growth inhibition above about 70%; inactive = the rest.
# Assay: NCI Yeast Anticancer Drug Screen. Data for the rad52 strain (AID 147);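 note: 0% = growth of vehicle-treated control cultures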
# Details: S. cerevisiae rad52 mutant growth inhibition, stronger effect = higher value
# Procedure: Growth inhibition of yeast strains with defined genetic alterations is measured as a screen for potential anti-cancer activity. Selected strains with alterations in DNA damage repair or cell cycle control were exposed to compounds and growth inhibition was measured relative to vehicle treated controls. The strain used in this assay is rad52
Compound,growth inhibition (at 1.2 µM),growth inhibition (at 3.7 µM),growth inhibition (at 11.0 µM),growth inhibition (at 33.0 µM),growth inhibition (at 100.0 µM)
COC(=O)c1cccc(C)c1C(=O)c1c(C)cc(C)cc1C,-1%,-1%,4%,28%,77% (active)
COc1ccc(N2C(=O)CC(Cl)C2=O)cc1 (stereo not given),-10%,-9%,10%,80% (active),99% (active)
CCN(CC)CC(O)c1cc(-c2ccc(Cl)cc2)nc2c(-c3ccccc3)cccc12 (stereo not given),-1%,-1%,98% (active),98% (active),93% (active)
CC(=O)[O-].O=C([CH-]C(=O)c1ccccc1)c1ccccc1.O=C([CH-]C(=O)c1ccccc1)c1ccccc1.[Sm+3],4%,-2%,80% (active),97% (active),98% (active)
CCOC(=O)C(NC(=O)CC)(N1CCN(c2cc3c(cc2F)c(=O)c(C(=O)O)cn3C2CC2)CC1)C(F)(F)F (stereo not given),0%,3%,44%,91% (active),97% (active)
Nc1nc(F)nc2c1ncn2C1OC(COP(=O)(O)O)C(O)C1O (stereo not given),2%,5%,12%,22%,52%
CC(=O)N1C(=O)/C(=C\C(=O)c2ccc(Cl)cc2)c2ccccc21,8%,34%,59%,93% (active),94% (active)
CN(CC(=O)O)c1ccc(/C=C/c2ccnc3ccccc23)cc1,-3%,-5%,-2%,13%,41%
